Measured values taken from PubChem BioAssay (NCI).
Compounds without any hit were thinned out: in the full panel of roughly 79,000, 15% have a hit. Values without a mark were called inactive. Activity calls are given as the source filed them. No stated cut-off is given here; in the data, active means growth inhibition above about 70%; inactive means the rest.

How the values were obtained:
[1] = NCI Yeast Anticancer Drug Screen. Data for the wt2 strain (AID 169);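 further: 0% = growth of vehicle-treated yeast cultures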; conditions: S. cerevisiae wt2 strain growth inhibition, hits give high values
Outline: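 The panel's yeast strains carry defined changes in DNA repair or cell cycle genes. Each strain is grown with compound, and growth loss is scored relative to vehicle.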

[2] = NCI Yeast Anticancer Drug Screen. Data for the mlh1 strain (AID 171);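 further: 0% = growth of vehicle-treated control cultures of the same strain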; conditions: S. cerevisiae mlh1 strain growth inhibition, hits give high values
Outline: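 Inhibition values reflect reduced yeast growth in the presence of compound, referenced to vehicle controls, using a strain chosen for its alteration in DNA repair or cell cycle control.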

[3] = NCI Yeast Anticancer Drug Screen. Data for the sgs1 strain (AID 173);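 further: 0% = growth of vehicle-only control cultures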; conditions: S. cerevisiae sgs1 mutant, hits give high values
Outline: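 Vehicle-treated cultures served as reference for growth inhibition of a yeast strain altered in DNA damage repair or cell cycle control after compound exposure.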

[4] = NCI Yeast Anticancer Drug Screen. Data for the mlh1 rad18 strain (AID 175); conditions: S. cerevisiae mlh1 rad18 strain growth inhibition, hits give high values
Outline: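 Inhibition values reflect reduced growth of mutant yeast versus vehicle-treated controls following compound exposure; the mutations affect DNA damage repair.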

[5] = NCI Yeast Anticancer Drug Screen. Data for the rad52 strain (AID 147);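 further: 0% = growth of vehicle-treated control cultures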; conditions: S. cerevisiae rad52 mutant growth inhibition, hits give high values
Outline: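 Inhibition of yeast growth, referenced to vehicle controls, was the measured output for a strain with defective DNA damage repair.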

[6] = NCI Yeast Anticancer Drug Screen. Data for the wt1 strain (AID 149);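 further: 0% = growth of vehicle-treated wt1 cultures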; conditions: S. cerevisiae wt1 strain (SPY 50644) growth inhibition, hits give high values
Outline: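 The wt1 strain was treated with compounds, and growth was compared with vehicle-treated cultures to give inhibition.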

[7] = NCI Yeast Anticancer Drug Screen. Data for the rad50EPP+ strain (AID 151);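 further: 0% = growth of vehicle-treated control cultures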; conditions: S. cerevisiae rad50 mutant strain, hits give high values
Outline: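 Genetically defined yeast (rad50EPP+, DNA damage repair alteration) is grown with compound, and inhibition of growth is expressed relative to vehicle-treated controls.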

[8] = NCI Yeast Anticancer Drug Screen. Data for the mgt1 strain (AID 153); conditions: S. cerevisiae mgt1 mutant growth inhibition, hits give high values
Outline: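 In the mgt1 strain, test compounds were added and growth inhibition was determined relative to vehicle-treated controls.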

[9] = NCI Yeast Anticancer Drug Screen. Data for the rad50 strain (AID 155);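 further: 0% = growth of vehicle-only cultures of the same strain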; conditions: S. cerevisiae rad50 strain growth inhibition, hits give high values
Outline: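 Cells are treated with compound, grown, and their growth is then scored against vehicle-only cultures of the same repair-deficient yeast strain.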

[10] = NCI Yeast Anticancer Drug Screen. Data for the mec2-1 strain (AID 157); conditions: S. cerevisiae mec2-1 strain, hits give high values
Outline: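 Each compound was tested on mec2-1 yeast, a strain altered in DNA damage repair or cell cycle control. Growth inhibition is reported relative to vehicle.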

[11] = NCI Yeast Anticancer Drug Screen. Data for the rad14 strain (AID 159);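 further: 0% = growth of vehicle-treated control cultures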; conditions: S. cerevisiae rad14 strain growth inhibition, hits give high values
Outline: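 Readout: yeast growth inhibition, referenced to vehicle-only cultures. Strain bears a defined alteration in DNA damage repair.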

[12] = NCI Yeast Anticancer Drug Screen. Data for the sgs1 mgt1 strain (AID 161);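 further: 0% = growth of cultures given vehicle only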; conditions: S. cerevisiae sgs1 mgt1 strain, hits give high values
Outline: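 Read-out: growth inhibition vs vehicle controls. Cells: mutant yeast strain deficient in DNA damage repair.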

[13] = NCI Yeast Anticancer Drug Screen. Data for the CLN2oe strain (AID 163);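 further: 0% = growth of vehicle-only control cultures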; conditions: S. cerevisiae CLN2oe strain, hits give high values
Outline: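 First, the altered yeast strain was treated with each compound; second, its growth was measured; finally, inhibition was derived by comparison with vehicle controls.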

[14] = NCI Yeast Anticancer Drug Screen. Data for the cln2 rad14 strain (AID 165);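 further: 0% = growth equal to vehicle treated cultures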; conditions: S. cerevisiae cln2 rad14 strain, hits give high values
Outline: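 Test compounds were added to cln2 rad14 yeast cultures; inhibition of growth was then determined by comparison with vehicle treatment.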

[15] = NCI Yeast Anticancer Drug Screen. Data for the bub3 strain (AID 167); conditions: S. cerevisiae bub3 mutant strain, hits give high values
Outline: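 Part of a panel of yeast mutants defective in DNA damage repair or cell cycle regulation. Each strain is grown with compound, and inhibition is calculated relative to solvent-treated cultures.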

[16] = at 5.0 µM (retest, dose inferred, filed as 0.5)
[17] = at 50.0 µM (retest, dose inferred, filed as 5.0)

COc1cc2c(c(OC)c1OC)-c1c(cc3c(c1OC)OCO3)CC(C)C(C)(O)C2OC(=O)c1ccccc1 (centres undefined)
growth inhibition ([1]; at 1.2 µM): -26% | growth inhibition ([1]; at 3.7 µM): -28% | growth inhibition ([1]; at 11.0 µM): -29% | growth inhibition ([1]; at 33.0 µM): 33% | growth inhibition ([1]; at 100.0 µM): 93% (active) | growth inhibition ([2]; at 1.2 µM): -13% | growth inhibition ([2]; at 3.7 µM): -6% | growth inhibition ([2]; at 11.0 µM): -13% | growth inhibition ([2]; at 33.0 µM): -9% | growth inhibition ([2]; at 100.0 µM): 56% | growth inhibition ([3]; at 1.2 µM): -1% | growth inhibition ([3]; at 3.7 µM): -9% | growth inhibition ([3]; at 11.0 µM): 9% | growth inhibition ([3]; at 33.0 µM): -6% | growth inhibition ([3]; at 100.0 µM): 69% | growth inhibition [4, 16]: 3% | growth inhibition [4, 17]: 47% | growth inhibition ([4]; at 50.0 µM): 87.8% (active)

CCCCCCc1cc(C(=O)OC/C(C)=N/NC(N)=O)c2ccccc2n1
growth inhibition ([5]; at 1.2 µM): -1% | growth inhibition ([5]; at 3.7 µM): -1% | growth inhibition ([5]; at 11.0 µM): 1% | growth inhibition ([5]; at 33.0 µM): -1% | growth inhibition ([5]; at 100.0 µM): -3% | growth inhibition ([6]; at 1.2 µM): -2% | growth inhibition ([6]; at 3.7 µM): 1% | growth inhibition ([6]; at 11.0 µM): -4% | growth inhibition ([6]; at 33.0 µM): -5% | growth inhibition ([6]; at 100.0 µM): -5% | growth inhibition ([7]; at 1.2 µM): -1% | growth inhibition ([7]; at 3.7 µM): -3% | growth inhibition ([7]; at 11.0 µM): -4% | growth inhibition ([7]; at 33.0 µM): 2% | growth inhibition ([7]; at 100.0 µM): 3% | growth inhibition ([8]; at 1.2 µM): -3% | growth inhibition ([8]; at 3.7 µM): -3% | growth inhibition ([8]; at 11.0 µM): -2% | growth inhibition ([8]; at 33.0 µM): -5% | growth inhibition ([8]; at 100.0 µM): -5% | growth inhibition ([9]; at 1.2 µM): -3% | growth inhibition ([9]; at 3.7 µM): -3% | growth inhibition [9, 16]: -3% | growth inhibition ([9]; at 11.0 µM): 0% | growth inhibition ([9]; at 33.0 µM): -4% | growth inhibition [9, 17]: 32% | growth inhibition ([9]; at 50.0 µM): 26.6% | growth inhibition ([9]; at 100.0 µM): -4% | growth inhibition ([10]; at 1.2 µM): -4% | growth inhibition ([10]; at 3.7 µM): -2% | growth inhibition [10, 16]: -6% | growth inhibition ([10]; at 11.0 µM): -6% | growth inhibition ([10]; at 33.0 µM): -3% | growth inhibition [10, 17]: 42% | growth inhibition ([10]; at 50.0 µM): -1.15% | growth inhibition ([10]; at 100.0 µM): -7% | growth inhibition ([11]; at 1.2 µM): 0% | growth inhibition ([11]; at 3.7 µM): 3% | growth inhibition ([11]; at 11.0 µM): 3% | growth inhibition ([11]; at 33.0 µM): 0% | growth inhibition ([11]; at 100.0 µM): -4% | growth inhibition [12, 16]: -4% | growth inhibition [12, 17]: 47% | growth inhibition ([12]; at 50.0 µM): 31% | growth inhibition ([13]; at 1.2 µM): -3% | growth inhibition ([13]; at 3.7 µM): -11% | growth inhibition ([13]; at 11.0 µM): -5% | growth inhibition ([13]; at 33.0 µM): -13% | growth inhibition ([13]; at 100.0 µM): -10% | growth inhibition [14, 16]: -1% | growth inhibition [14, 17]: 21% | growth inhibition ([14]; at 50.0 µM): -12.3% | growth inhibition ([15]; at 1.2 µM): 0% | growth inhibition ([15]; at 3.7 µM): -4% | growth inhibition [15, 16]: -2% | growth inhibition ([15]; at 11.0 µM): -2% | growth inhibition ([15]; at 33.0 µM): 3% | growth inhibition [15, 17]: 77% (active) | growth inhibition ([15]; at 50.0 µM): 68.5% | growth inhibition ([15]; at 100.0 µM): 5% | growth inhibition ([1]; at 1.2 µM): 0% | growth inhibition ([1]; at 3.7 µM): -1% | growth inhibition ([1]; at 11.0 µM): 0% | growth inhibition ([1]; at 33.0 µM): -2% | growth inhibition ([1]; at 100.0 µM): -4% | growth inhibition ([2]; at 1.2 µM): -3% | growth inhibition ([2]; at 3.7 µM): -4% | growth inhibition ([2]; at 11.0 µM): -4% | growth inhibition ([2]; at 33.0 µM): -5% | growth inhibition ([2]; at 100.0 µM): -5% | growth inhibition ([3]; at 1.2 µM): -4% | growth inhibition ([3]; at 3.7 µM): -4% | growth inhibition ([3]; at 11.0 µM): -6% | growth inhibition ([3]; at 33.0 µM): -5% | growth inhibition ([3]; at 100.0 µM): -4% | growth inhibition [4, 16]: -4% | growth inhibition [4, 17]: 50% | growth inhibition ([4]; at 50.0 µM): 61.4%

CSc1nc(=S)[nH]c2c1c(C)nn2-c1ccccc1
growth inhibition ([5]; at 1.2 µM): 11% | growth inhibition ([5]; at 3.7 µM): 18% | growth inhibition ([5]; at 11.0 µM): 12% | growth inhibition ([5]; at 33.0 µM): 11% | growth inhibition ([5]; at 100.0 µM): 41% | growth inhibition ([6]; at 1.2 µM): 11% | growth inhibition ([6]; at 3.7 µM): -2% | growth inhibition ([6]; at 11.0 µM): -1% | growth inhibition ([6]; at 33.0 µM): -4% | growth inhibition ([6]; at 100.0 µM): 1% | growth inhibition ([7]; at 1.2 µM): -17% | growth inhibition ([7]; at 3.7 µM): -16% | growth inhibition ([7]; at 11.0 µM): -24% | growth inhibition ([7]; at 33.0 µM): -10% | growth inhibition ([7]; at 100.0 µM): 14% | growth inhibition ([8]; at 1.2 µM): -19% | growth inhibition ([8]; at 3.7 µM): -15% | growth inhibition ([8]; at 11.0 µM): -3% | growth inhibition ([8]; at 33.0 µM): 7% | growth inhibition ([8]; at 100.0 µM): 35% | growth inhibition ([9]; at 1.2 µM): 12% | growth inhibition ([9]; at 3.7 µM): -1% | growth inhibition [9, 16]: 39% | growth inhibition ([9]; at 11.0 µM): 11% | growth inhibition ([9]; at 33.0 µM): 11% | growth inhibition [9, 17]: 91% (active) | growth inhibition ([9]; at 50.0 µM): 50.8% | growth inhibition ([9]; at 100.0 µM): 11% | growth inhibition ([10]; at 1.2 µM): 3% | growth inhibition ([10]; at 3.7 µM): -6% | growth inhibition [10, 16]: 16% | growth inhibition ([10]; at 11.0 µM): 1% | growth inhibition ([10]; at 33.0 µM): -1% | growth inhibition [10, 17]: 97% (active) | growth inhibition ([10]; at 50.0 µM): 45.8% | growth inhibition ([10]; at 100.0 µM): 3% | growth inhibition ([11]; at 1.2 µM): 9% | growth inhibition ([11]; at 3.7 µM): 18% | growth inhibition ([11]; at 11.0 µM): 28% | growth inhibition ([11]; at 33.0 µM): 23% | growth inhibition ([11]; at 100.0 µM): 34% | growth inhibition [12, 16]: 42% | growth inhibition [12, 17]: 98% (active) | growth inhibition ([12]; at 50.0 µM): 72.1% (active) | growth inhibition ([13]; at 1.2 µM): -8% | growth inhibition ([13]; at 3.7 µM): 0% | growth inhibition ([13]; at 11.0 µM): -4% | growth inhibition ([13]; at 33.0 µM): 3% | growth inhibition ([13]; at 100.0 µM): -14% | growth inhibition [14, 16]: 3% | growth inhibition [14, 17]: 62% | growth inhibition ([14]; at 50.0 µM): 33.8% | growth inhibition ([15]; at 1.2 µM): -16% | growth inhibition ([15]; at 3.7 µM): -6% | growth inhibition [15, 16]: 39% | growth inhibition ([15]; at 11.0 µM): -15% | growth inhibition ([15]; at 33.0 µM): -17% | growth inhibition [15, 17]: 97% (active) | growth inhibition ([15]; at 50.0 µM): 64% | growth inhibition ([15]; at 100.0 µM): -14% | growth inhibition ([1]; at 1.2 µM): -14% | growth inhibition ([1]; at 3.7 µM): 3% | growth inhibition ([1]; at 11.0 µM): 5% | growth inhibition ([1]; at 33.0 µM): 12% | growth inhibition ([1]; at 100.0 µM): 27% | growth inhibition ([2]; at 1.2 µM): 11% | growth inhibition ([2]; at 3.7 µM): 9% | growth inhibition ([2]; at 11.0 µM): 32% | growth inhibition ([2]; at 33.0 µM): 21% | growth inhibition ([2]; at 100.0 µM): 41% | growth inhibition ([3]; at 1.2 µM): 7% | growth inhibition ([3]; at 3.7 µM): -1% | growth inhibition ([3]; at 11.0 µM): 9% | growth inhibition ([3]; at 33.0 µM): 16% | growth inhibition ([3]; at 100.0 µM): 39% | growth inhibition [4, 16]: 26% | growth inhibition [4, 17]: 84% (active) | growth inhibition ([4]; at 50.0 µM): 52.1%
